# Results taken from PubChem BioAssay AID2284383 (EPA ToxCast).
# Records with an inconclusive call do not appear. Active and inactive are the calls of the source. The calls were made as follows: active = hit-call score of the fitted dose curve at least 0.9, where 1 is the maximum; inconclusive = response in the unintended direction; inactive = score below 0.9.
# Target: human Retinoic Acid Receptor gamma (RARg) Agonism, RARG (gene 5916) (UniProt P13631)
# Experiment: ERF_TW_NR_COA_hRARG: Eurofins (ERF) Nuclear Receptor (NR) Functional Coactivator Assay for human Retinoic Acid Receptor gamma (RARg) Agonism
# Method: ERF_TW_NR_COA_hRARG is a biochemical, single-readout assay that uses extracted gene-proteins in a cell-free assay. Measurements were taken 16 hours after chemical dosing in a 96-well plate. […] It is designed to measure FRET using a type of binding reporter as detected by fluorescence intensity of AM580 with fluorimetry technology.Data from the assay component ERF_TW_NR_COA_hRARG was analyzed at the assay endpoint, ERF_TW_NR_COA_hRARG, in the positive analysis fitting direction relative to DMSO as the negative control and baseline of activity. Using a type of binding reporter, gain-of-signal activity can be used to understand changes in binding as they relate to gene RARG. To generalize the intended target to other relatable targets, this assay endpoint is annotated to the nuclear receptor intended target family, where the subfamily is non-steroidal.
# Human recombinant retinoic acid receptor […] (RARgamma) receptors expressed in bacteria are used. Test compound and/or vehicle is incubated with the 25 nM receptors and binding buffer in modified Tris-HCl buffer pH 7.4 for 16 hours at 4C. Determination of the amount of complex formed is read spectrofluorimetrically (excitation:337 nm, emission:620/665 nm). Test compound-induced increase in fluorescence by 50 percent or more (>/= 50%) relative to the 0.3 uM AM580 response indicates possible RARgamma receptor agonist activity. […]
# human Retinoic Acid Receptor gamma (RARg) Agonism, RARG (gene 5916), sequence (P13631 whole entry, looked up): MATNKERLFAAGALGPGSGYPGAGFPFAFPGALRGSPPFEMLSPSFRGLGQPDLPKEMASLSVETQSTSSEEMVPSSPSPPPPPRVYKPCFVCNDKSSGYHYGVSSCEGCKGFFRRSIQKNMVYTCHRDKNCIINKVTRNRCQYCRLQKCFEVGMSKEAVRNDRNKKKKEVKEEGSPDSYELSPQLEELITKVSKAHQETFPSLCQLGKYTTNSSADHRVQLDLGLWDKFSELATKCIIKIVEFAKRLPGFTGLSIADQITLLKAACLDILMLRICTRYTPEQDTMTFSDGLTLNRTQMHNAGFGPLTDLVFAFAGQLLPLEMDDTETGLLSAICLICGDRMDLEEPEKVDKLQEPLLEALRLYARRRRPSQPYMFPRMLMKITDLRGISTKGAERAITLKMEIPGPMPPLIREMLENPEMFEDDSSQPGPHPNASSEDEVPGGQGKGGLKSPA
smiles,measurement,value
C[C@H]1C[C@@H]2[C@H]([C@@H](O)C[C@@]3(C)[C@H]2CC[C@]3(O)C(=O)CO)[C@@]2(C)C=CC(=O)C=C12,outcome,inactive
